# Hit rate of the full screen: of about 220,000 compounds, about 8,200 (3.7%) were called active. For the sample, actives were picked, then their nearest neighbours and some compounds at random. Unmarked numbers belong to inactive results.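 Rule for the calls: active = compounds that reduced the stress-induced luciferase reporter signal by more than about 70% of percent inhibition (limit read from the data); inactive = the rest.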
# Experiment: blockers of ER-stress CHOP reporter expression – cell-based, unfolded protein response, luciferase reporter, primary screen (AID 2732);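 note: 0% = tunicamycin plus vehicle and 100% = wells without tunicamycin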
# Conditions: CHO-K1 CHOP-promoter luciferase, tunicamycin-induced, 15-18 h; at 10 µM; active compounds read high
row,SMILES,inhibition
1,O=C(O)COCC(=O)NCc1csc2ccc(Cl)cc12,1.58%
2,O=C(O)C(c1ccccc1)C1(O)CCCCC1 (stereo unspecified),3.7%
3,CCOC(=O)C(=O)C1C(=O)Nc2ccccc21 (stereo unspecified),17.5%
4,Cc1ccc(Cl)c(OCC(=O)NN2CCN(C)CC2)c1,5.66%
5,CCN(CC)CCCNC(=O)CCc1ccccc1,0.68%
6,CCc1nc(C)ccc1OCC(=O)N(CC)CC,18.9%
7,COC(=O)CSc1nccc(-c2cccs2)n1,-10.9%
8,S=c1[nH]nc(-c2cc(-c3ccsc3)n[nH]2)n1-c1ccccc1,0.59%
9,CN(CC(O)COc1ccc(S(=O)(=O)N2CCOCC2)cc1Cl)C1CCCCC1 (stereo unspecified),9.37%
10,CC(C)CCN1NC2(CCC(C)CC2)NC1=S (stereo unspecified),-10.5%
11,Cc1nn(-c2ccccc2)c2sc(C(=O)N(Cc3ccco3)C(C)C(=O)NC(C)(C)C)cc12 (stereo unspecified),80.4% (active)
12,CSc1n[nH]c(=S)n1N,0.04%
13,CCc1nnc(NS(=O)(=O)c2ccc(N=Cc3c(C)[nH]n(-c4ccc(C)cc4)c3=O)cc2)s1,-15.8%
14,CCOc1ccc(NC(=O)CN2CCN(CC(=O)Nc3ccc(OC)cc3)CC2)cc1,34.6%
15,COCCn1c(=NC(=O)c2ccccc2[N+](=O)[O-])sc2cc(S(C)(=O)=O)ccc21,-7.33%
16,CCCCSc1nc2c(c(=O)n1CC)SC(C)C2 (stereo unspecified),97.1% (active)
17,CCC1(C)Cc2c(sc3nc(SC)[nH]c(=O)c23)CO1 (stereo unspecified),10%
18,COc1ccc2c(c1)C(=C(C#N)C#N)C(=O)N2CCc1ccccc1,-16.5%
19,COc1ccc2c(CC(=O)OCC(=O)NC(N)=O)coc2c1,8.09%
20,CC(C)(C)C1C/C(=C/c2ccco2)C(=O)/C(=C/c2ccco2)C1 (stereo unspecified),108% (active)
21,Cc1cccc(OCCCC(=O)Nc2ccc(S(=O)(=O)N3CCCC3)cc2)c1,89% (active)
22,CCO[C@@H]1OC(C(=O)NC2CC2)=C[C@H](C)[C@H]1CCCO,0.64%
23,COC(=O)c1cccc(NS(C)(=O)=O)c1,27.4%
24,O=C(NC1CC1)c1cccc(Br)c1,20.9%

row,SMILES,inhibition
1,COCCn1nnnc1C(c1ccccc1Cl)N1CCN(c2ccccc2OC)CC1 (stereo unspecified),81.6% (active)
2,Cc1ccc(Nc2nc(CSc3nnnn3-c3ccccc3)cc(=O)[nH]2)cc1,81.8% (active)
3,CCc1ccccc1NC(=O)CSc1nnc(CCNC(=O)OC(C)(C)C)o1,15.9%
4,COc1ccccc1C1CCN(C(=S)Nc2ccc(Br)cc2)CC1,26.5%
5,COCc1cc(=O)[nH]c(SC)n1,-4.77%
6,COc1cc(C(=O)OC(C)C(=O)NCC2CCCCC2)cc(NC(=O)c2ccco2)c1OC (stereo unspecified),101% (active)
7,Cc1cc(-c2n[nH]c(=S)n2/N=C/C(Br)=C/c2ccccc2)n[nH]1,106% (active)
8,Cc1ccc(-c2noc(CSc3nnc(-c4ccccc4)n3C)n2)cc1,66.5%
9,CCOC(=O)CC(=O)CSc1nc(-c2ccccc2)cc(-c2ccc(Cl)cc2)c1C#N,-3.89%
10,O=C(Nc1cccc([N+](=O)[O-])c1)Nc1ccc(Cl)cn1,2.82%
11,COc1ccc(-c2cc(C3CCN(c4ncccc4[N+](=O)[O-])CC3)[nH]n2)cc1,75.9% (active)
12,Cc1ccc(/C=N/NC(=S)NC2CCCCC2)o1,2.92%
13,Fc1ccccc1/C=C1\CCCC2=C1Nc1ncnn1C2c1ccccc1F (stereo unspecified),108% (active)
14,O=C(Nc1ncc2c(n1)CC(c1ccco1)CC2=O)c1ccc(Cl)cc1 (stereo unspecified),33.8%
15,COc1ccc(F)cc1S(=O)(=O)N1CCCCC1,10.6%
16,Cc1ccc(N2NC(=O)/C(=C/C=C/c3ccco3)C2=O)cc1C,5.23%
17,O=C(Nc1nccs1)C1CCN(S(=O)(=O)c2ccc(Cl)c(C(F)(F)F)c2)CC1,70.1% (active)
18,COC(=O)NC1(C(F)(F)F)NC(=O)N(C2CCCCC2)C1=O (stereo unspecified),2.29%
19,O=C(CN1CCN(c2nc(-c3ccccc3)cs2)CC1)NCc1ccc2c(c1)OCO2,63.6%
20,O=C(Nc1cccnc1)c1cc([N+](=O)[O-])ccc1Cl,-9.19%
21,Cc1cc(C)cc(NS(=O)(=O)c2ccc(F)cc2)c1,10.9%
22,Cc1ccc(O)c(NC(=S)NC(=O)COc2ccc(Br)cc2)c1,74.2% (active)
23,Cn1cnc(S(=O)(=O)Nc2ccc3c(c2)OCCO3)c1,26.2%
24,Cc1ccc(C(=O)NNC2=Nc3cc([N+](=O)[O-])ccc3OC2)cc1,-15.9%

row,SMILES,inhibition
1,O=C(O)[C@@H]1CCCN1c1ncnc2sc3c(c12)CCC3,-1.98%
2,CC(=O)Nc1ccc(CC#N)cc1,18.1%
3,Cc1cc(C)c2[nH]c(=O)c(C(c3nnnn3Cc3ccc4c(c3)OCO4)N3CCCC3)cc2c1 (stereo unspecified),-5.25%
4,CCOC(=O)c1ccccc1NS(=O)(=O)c1ccc(OC)cc1,9.25%
5,COc1ccc(-c2csc(Nc3ccc(O)cc3)n2)cc1,18.9%
6,Cn1nnnc1SCc1cc(=O)[nH]c2ccccc12,6.42%
7,CC(/C=C/c1ccco1)=N/NC(=O)C1COc2ccccc2O1 (stereo unspecified),0.12%
8,CCc1c(C)sc(NC(=O)c2ccc(Br)o2)c1C(=O)OC,88.9% (active)
9,COC(=O)c1cc(NC(=O)c2cc(C(C)(C)C)nn2Cc2cccc(C)c2)ccc1N1CCOCC1,42.8%
10,COCCOC(=O)C1=C(C)NC(=O)CC1c1cc2c(cc1Br)OCO2 (stereo unspecified),-14.4%
11,Cc1ccc2nc(Nc3ccccc3O)nc(-c3ccccc3)c2c1,85.7% (active)
12,COc1ccc(C2CC(c3ccccc3)=NN2C(=O)c2ccc(Cl)c([N+](=O)[O-])c2)cc1 (stereo unspecified),-21.3%
13,Cn1nnc(NC(=S)NC(=O)c2ccccc2)n1,17.2%
14,Cc1cc(C)c(C#N)c(SCC(=O)Nc2ccccc2)n1,41.3%
15,CCn1c(=O)c(=O)n(CC)c2cc(S(=O)(=O)N3CCc4ccccc43)ccc21,35%
16,CCCN(c1ccc(C)cc1)c1nc(=O)c2cccnc2s1,12.3%
17,Cc1cccc(C)c1OCC(O)CN1CCCCC1 (stereo unspecified),10.2%
18,O=C(O)c1ccc(NC(=O)c2cccs2)cc1,28.8%
19,Cc1cc(=O)[nH]c(S)c1C#N,2.71%
20,C#CCNc1ccc(C(=O)OCC)cc1,-15.6%
21,CCN(CCNC(=O)C1=C(C)C(=O)OC12CCC(C)CC2)c1ccccc1 (stereo unspecified),23.7%
22,COc1ccc(C(=O)C2CCCN(C(=O)c3cnsn3)C2)c(C)c1 (stereo unspecified),1.06%
23,CCc1ccc(NC(=O)N[C@H](C(=O)O)C(C)CC)cc1 (stereo partly specified),-4.67%
24,Cc1cc(NC(=O)/C=C/C(=O)N(c2ccccc2C)C(C(=O)NC2CCCC2)c2ccc(F)cc2)no1 (stereo unspecified),87.6% (active)

row,SMILES,inhibition
1,CS(=O)(=O)N(CC(=O)Nc1ccc(Cl)c(Cl)c1)C1CCCCC1,99.8% (active)
2,CCc1ccc[n+](-c2nc([O-])sc2C=O)c1,9.23%
3,O=C(COC(=O)/C=C/c1ccc2c(c1)OCO2)NC1CCS(=O)(=O)C1 (stereo unspecified),17.7%
4,O=C(Nc1ccccc1)Nc1nnc(COc2ccccc2F)s1,9.53%
5,COc1cc(/C=C2/C(=O)ON=C2C)ccc1OCc1cccc(F)c1,104% (active)
6,O=C(c1c(Cl)cccc1Cl)N1CCN(c2cccc3[nH]ccc23)CC1,12.1%
7,COc1ccc(OC(C)C(=O)NCCc2nc3ccccc3[nH]2)cc1 (stereo unspecified),12.8%
8,N/C(=N\S(=O)(=O)c1ccc(Cl)cc1)N1CCOCC1,13.5%
9,Nc1scc[n+]1Cc1cccc2cccnc12,12%
10,COc1ccccc1N1CCN(C(=O)CSc2ncnc3c2cnn3-c2ccc(C)c(C)c2)CC1,-4.74%
11,O=C(NNc1ncnc2c1cnn2-c1ccccc1)c1ccco1,2.45%
12,Cc1ccc(-c2noc(CCC(N)=O)n2)cc1,10.7%
13,O=C(Nc1ccccc1N1CCN(c2ccccc2)CC1)c1cccc(F)c1,44.2%
14,COc1cccc(Nc2nc(N)c([N+](=O)[O-])c(NCc3ccco3)n2)c1,38.9%
15,O=C1CCC(=O)N(O)CCCCCNC(=O)CCC(=O)N(O)CCCCCNC(=O)CCC(=O)N(O)CCCCCN1,3.7%
16,Cc1ccc(O)c(NC(=O)COc2cc(C)ccc2C)c1,5.05%
17,O=C1CCCCC1C(=O)c1ccccc1 (stereo unspecified),8.57%
18,COc1cccc(CNCCc2c[nH]c3ccccc23)c1OCc1ccccc1F,12.6%
19,Nc1ccccc1Sc1ccc(C(F)(F)F)cc1[N+](=O)[O-],-6.84%
20,COc1ccc(NS(=O)(=O)c2ccc(N3CCOCC3)c(NC(=O)c3ccccc3Br)c2)cc1,-3.53%
21,CCOC(=O)CN/C=C(\C#N)c1ccc(F)cc1,-6.58%
22,CC1=NNC(=O)C1CCC(=O)N/N=C(\C)c1ccc(Cl)cc1 (stereo unspecified),5.21%
23,CC(C)Sc1nnc([C@H](Cc2ccccc2)NC(=O)OC(C)(C)C)o1,11.1%
24,Cc1nn(Cc2ccccc2)c(C)c1C(=O)NCCN1C(=O)S/C(=C\c2ccc(F)cc2)C1=O,56.3%

# — PubChem BioAssay AID2732 (Emory University Molecular Libraries Screening Center, 2010)
